Among all 310,000 compounds or so, about 410 (0.13%) were called active. Another 2% or so got no clear call; they are omitted. The rule behind the calls is not given here. The list is a sample of the results. Results with a measured potency or affinity are listed apart.
Assay: inhibition of RSV-induced cytopathic effect – HEp-2 cells, primary 10 µM value included (AID 2391)
Settings: at 10 µM, stronger effect = higher value

CPE inhibition, inactive:
CN1C=C(C(F)(F)F)C=C/C1=C(\C#N)c1nnc2n1CCCCC2 1.8%
COc1ccc(C2CCCN2C(=O)Nc2ccccc2)cc1OC (configuration not stated) 2.18%
COc1ccc(CNC(=O)CCCn2nc(C)n3ccnc3c2=O)cc1 1%
C=Cn1cc[n+](CC(=O)c2cccs2)c1 0.58%
COc1ccc2[nH]cc(C(=O)CN3CCCCC3)c2c1 -0.42%
COc1ccc2[nH]cc(C(=O)CN3CCC(C)CC3)c2c1 0.91%
O=C1CCCN1c1ccc(C(=O)N(Cc2nnc(-c3ccc(Cl)cc3)o2)C2CC2)cc1 1.99%
O=C(c1ccc(Cl)c(S(=O)(=O)N2CCOCC2)c1)N(Cc1nnc(-c2ccccc2Cl)o1)C1CC1 14.6%
CC(C)CCOC(=O)C(C)Sc1n[nH]c(=O)[nH]c1=O (configuration not stated) 8.79%
Cc1cc(O)c(NC(=S)NC(=O)c2ccc(-c3ccc(Cl)cc3)o2)cc1C 11.3%
COC(=O)c1ccccc1NC(=O)c1ccc(-c2ccc(Br)cc2)o1 4.75%
Cc1ccc(NC(=S)NC(=O)c2ccc(-c3ccc(Cl)cc3)o2)c(O)c1 1.42%
Cc1c(NC(=S)NC(=O)c2ccc(-c3ccc(Cl)cc3)o2)cccc1C(=O)O 53.5%
O=C(O)c1ccc(NC(=S)NC(=O)c2ccc(-c3ccc(Br)cc3)o2)cc1 10.7%
O=C(NC(=S)Nc1ccccc1O)c1ccc(-c2ccc(Cl)cc2)o1 -1.25%
O=C(N/C(=C/c1cccc([N+](=O)[O-])c1)C(=O)N1CCCCC1)c1ccco1 -0.57%
Cc1ccc(S(=O)(=O)NC(C)(C)CN2CCNCC2)cc1 -0.5%
O=C(CCCCCN1C(=O)c2cccc3cccc(c23)C1=O)N1CCOCC1 2.04%
CCCc1c(NC(=O)Nc2ccc(F)cc2)cnn1-c1ccc(Cl)cc1 4.89%
CCCc1c(C(=O)Nc2ccc(F)cc2)cnn1-c1ccccc1 3.97%
O=C(c1ccco1)N1CCN(c2ccccc2F)CC1 0.67%
CCN(CC)C(=O)N1c2ccccc2Sc2ccccc21 11.5%
CNC(=O)N1c2ccccc2C=Cc2ccccc21 0.96%
Cc1ccc(NC(=O)c2cccs2)cc1NC(=O)c1ccccc1Cl 2.07%
COc1cccc(C(=O)Nc2cc(NC(=O)c3cccs3)ccc2C)c1 10.5%
COc1cc(NC(=S)NC(=O)c2cc(C)cc(C)c2)ccc1NC(=O)c1cccs1 7.54%
COc1cc(NC(=S)NC(=O)c2c(OC)cccc2OC)ccc1NC(=O)c1cccs1 2.67%
CCCCN(C)CCNC(=O)c1cn(C)c(=O)c2c1c1ccccc1n2C 1.07%
COc1ccc(OC)c(C2C(C#N)=C(N)N(N(C)C)C3=C2C(=O)CC(C)(C)C3)c1 (configuration not stated) 1.69%
Nc1ccc2nc(SCC(=O)N3CCOCC3)sc2c1 0.05%
CCN(CC)CCNC(=O)c1ccc(NC(=O)Cc2ccccc2F)cc1 -0.24%
COc1ccc(Cl)cc1NC(=O)NCc1cccnc1 2.51%
Nc1nnnn1/N=C/c1ccc(Br)cc1 7.9%
Nc1nnnn1/N=C/c1ccc(F)cc1 1.72%
O=C(COc1ccccc1[N+](=O)[O-])OCCCOC(=O)COc1ccccc1[N+](=O)[O-] 0.68%
CCN1/C(=C2\C(=O)N(C)C(=S)N2c2ccccc2)C=Cc2ccccc21 1.96%
CC1(C)Cc2cccc(OCC(=O)Nc3nccs3)c2O1 1.37%
CC1(C)Cc2cccc(OCC(=O)Nc3cccnc3)c2O1 0.28%
COc1ccc(C)cc1Nc1n[n+](-c2ccccc2)c(-c2cc(OC)c(OC)cc2Br)s1 13.7%
COC(=O)c1cc(NS(=O)(=O)c2ccc(NCc3cccnc3)c([N+](=O)[O-])c2)cc(C(=O)OC)c1 1.44%
COc1ccccc1NC(=O)N1CCN(c2ccc3nnc(-c4ccc(F)cc4)n3n2)CC1 20.8%
CCSc1ccccc1C(=O)N1CCC2(CC1)CC(=O)c1ccccc1O2 2.51%
Cc1ccccc1NC(=O)COc1cccc2c1CCNC2=O -2.82%
COc1cccc(NC(=O)COc2cccc3c2CCNC3=O)c1 -2.16%
CCOC(=O)NC(Nc1ccc(C)cn1)(C(F)(F)F)C(F)(F)F 0.51%
Cc1cccc(C(=O)NC2CCN(CC(=O)N3CCOCC3)CC2)c1 0.56%
c1ccc(-c2nnc3ccc(N4CCCC4)nn23)cc1 13.9%
O=C(c1ccc(Br)o1)N1CCN(c2ccc3nnc(-c4ccc(F)cc4)n3n2)CC1 1.21%
COc1cc(F)ccc1CN1CCC(n2nccc2NC(=O)C2CCOC2)CC1 (configuration not stated) -1%
Cc1cc(C(=O)Cn2nnc3ccccc3c2=O)c(C)n1-c1c(C)n(C)n(-c2ccccc2)c1=O 2.35%
COc1ccc(-n2c(C)cc(C(=O)Cn3nnc4ccccc4c3=O)c2C)cc1 2.15%
CN(C)c1ccc(CN(CC2CCCO2)C(=O)c2cccs2)cc1 (configuration not stated) -0.5%
Cn1c(=O)c2c(n(Cc3ccccc3)c1=O)NC(=O)C2CC(=O)O (configuration not stated) 0.62%
Cc1ccccc1OCCC(=O)Nc1ccc2c(C)cc(=O)oc2c1 1.79%
CCC(C)n1c(SCC(=O)Nc2ccccc2C(F)(F)F)nc2ccsc2c1=O (configuration not stated) 13.6%
COCCN(C(=O)C1CC1)c1nnc(-c2cccc(C)c2)s1 14%
COCCN(C(=O)C(C)C)c1nnc(-c2ccc(C)cc2)s1 1.29%
C=CCc1cccc(/C=N/NC(=O)c2ccccc2OC)c1O 4.29%
O=C(O)c1ccccc1Nc1ccccc1C(=O)O 0.65%
O=C(O)c1cc([N+](=O)[O-])ccc1Nc1ccccc1 2.12%
O=C(O)c1ccccc1Nc1ccccc1 2.02%
COc1ccc(Nc2ccccc2C(=O)O)cc1 -0.36%

Source: PubChem BioAssay AID2391 (Southern Research Specialized Biocontainment Screening …, 2010)
